This is an account of results in PubChem BioAssay (NCI).

Compounds without any hit were thinned out: in the full panel of roughly 83,000, 20% have a hit.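 The test compound was applied at a single concentration to cells in 96-well plates for 48 hours, and percent growth was recorded.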 A number with no mark means an inactive call. Activity calls are given as the source filed them. The calls were made as follows: active = growth percent below 10; inactive = the rest.

What all share (assay): NCI-60 one-dose screen, 48 h (100 = growth as untreated, 0 = no growth, -100 = all killed)
The test system of assay [1] is HCT-15 colon. The note with it: 10 µM unless noted.
Assay [2] deals with HT29 colon. As to conditions: 10 µM unless noted.
The subject of assay [3] is SNB-75 CNS. As to conditions: 10 µM unless noted.
The subject of assay [4] is SNB-19 CNS. The note with it: 10 µM unless noted.
For assay [5], the system named is U251 CNS. The note with it: 10 µM unless noted.
Assay [6] relates to PC-3 prostate. The note with it: 10 µM unless noted.
Assay [7] deals with SK-MEL-5 melanoma. The note with it: 10 µM unless noted.
In assay [8] the test system is UACC-62 melanoma. The note with it: 10 µM unless noted.
For assay [9], the system named is LOX IMVI melanoma. As to conditions: 10 µM.
The subject of assay [10] is SK-MEL-28 melanoma. The note with it: 10 µM unless noted.
The subject of assay [11] is SK-MEL-2 melanoma. As to conditions: 10 µM unless noted.
Assay [12] relates to EKVX NSCLC. The note with it: 10 µM unless noted.
The test system of assay [13] is UO-31 renal. As to conditions: 10 µM unless noted.
The subject of assay [14] is TK-10 renal. As to conditions: 10 µM unless noted.
Assay [15] has as its system ACHN renal. The note with it: 10 µM unless noted.
The test system of assay [16] is A498 renal. The note with it: 10 µM unless noted.
The subject of assay [17] is CCRF-CEM leukemia. As to conditions: 10 µM unless noted.
The test system of assay [18] is CAKI-1 renal. As to conditions: 10 µM unless noted.
Assay [19] has as its system MOLT-4 leukemia. The note with it: 10 µM unless noted.
The subject of assay [20] is SN12C renal. As to conditions: 10 µM unless noted.

With `Cc1cc(C(=O)c2ccccc2)cc(C)c1O`, the growth in assay [1] was 96.4%; in assay [2], 113%; in assay [3], 87.8%; in assay [4] it was 120%; in assay [5], 98.1%; in assay [6] it was 93.5%. Besides, the growth in [7] was 104%; in assay [8], 108%; in assay [9], 92.1%; in [10], 115%; in assay [11] it was 118%; in assay [12], 112%. The growth in assay [13] is 84%; in [14], 123%; in [15], 99.8%; in [16] it was 98%; in [17] it was -22.1% (active).

`COc1ccc(Br)c2c1C(=O)CC2`: the growth in [1] is 110%; in assay [2], 106%; in [3] it was 99.6%; in [4], 108%; in [5], 107%; in assay [6], 96.6%. In addition, the growth in assay [7] is 109%; in [8] it was 90.4%; in assay [9], 104%; in [10], 135%; in assay [11], 96%; in [12] it was 106%. The growth was 85.4% in assay [13]; 147% in [14]; 114% in assay [15]; 110% in assay [18]; 169% in assay [16]; 93.1% in assay [17]. For the same molecule, the growth in assay [19] was 142%.

For the molecule `O=C1CSc2ccccc2N1`, the growth was 118% in [1]; 100% in assay [2]; 76.2% in assay [3]; 96.3% in assay [4]; 96.7% in assay [5]; 93.1% in assay [6]. Besides, the growth was 109% in assay [7]; 106% in [8]; 88% in [9]; 105% in assay [10]; 103% in [11]; 97% in [12]. For the same molecule, the growth in assay [20] was 100%; in assay [13], 69.2%; in [14], 105%; in [16], 97.2%; in [17], 96.6%; in [19], 114%.

Consider `CN1C(=O)NC(c2ccc(Cl)cc2)(c2ccc(Cl)cc2)C1=O`, for which the growth was 106% in assay [1]; 93% in [2]; 84.2% in [3]; 105% in assay [4]; 94.9% in assay [5]; 84.6% in assay [6]. For the same molecule, the growth in [7] is 98.9%; in [8], 83.8%; in assay [9], 96.2%; in [10], 102%; in assay [11] it was 80.6%; in assay [12], 91.5%. Besides, the growth was 103% in assay [20]; 61.5% in [13]; 129% in assay [14]; 92.9% in assay [18]; 110% in assay [16]; -30.3% (active) in assay [17]. Further, the growth in assay [19] is 89.1%.

On to `OC(CCN1CCCCC1)(c1ccccc1)c1ccccc1`, for which the growth is 104% in assay [1]; 96.1% in assay [2]; 85.8% in assay [3]; 110% in assay [4]; 100% in assay [5]; 96% in [6]. The growth is 97.4% in [7]; 106% in assay [8]; 97.2% in [9]; 112% in assay [10]; 110% in assay [11]; 98.9% in assay [12]. The growth in assay [20] was 108%; in assay [13], 75.4%; in assay [14], 113%; in assay [18], 92.6%; in [16], 100%; in assay [17] it was 103%. In assay [19], the growth was 102%.

With `CCNCC(C)(C)O`, the growth in assay [1] is 104%; in assay [2], 109%; in assay [3], 79.4%; in assay [4], 102%; in [5] it was 104%; in assay [6], 91.5%. Besides, the growth in assay [7] is 97.3%; in assay [8], 102%; in assay [9], 101%; in assay [10] it was 101%; in assay [11] it was 107%; in [12], 99.6%. The growth in assay [20] is 101%; in assay [13], 83.6%; in assay [14], 108%; in assay [18], 99.1%; in assay [17] it was 106%; in assay [19], 99.2%.

Take `CC(C)N1CC(=O)N2CSCC2C1=O` (configuration not stated): the growth in assay [1] was 105%; in assay [2], 119%; in assay [3], 99.3%; in assay [4], 121%; in assay [5], 105%; in assay [6] it was 101%. In addition, the growth in assay [7] is 104%; in [8] it was 104%; in [9], 98.9%; in assay [10], 111%; in assay [11], 115%; in [12], 105%. In addition, the growth in [13] is 96.5%; in assay [14], 109%; in assay [15], 109%; in assay [18], 100%; in assay [16] it was 123%; in [17], 107%. Further, in assay [19], the growth was 111%.

Take `C/C(O)=C(/C=N\C(=S)Nc1ccc(S(=O)(=O)Nc2nccs2)cc1)C(=O)Nc1ccccc1C`: the growth in [1] was 102%; in [2], 116%; in assay [3], 89%; in assay [4], 92.7%; in assay [5], 84%; in assay [6], 84.9%. The growth is 93% in [7]; 81.8% in assay [8]; 92% in [9]; 110% in [10]; 115% in assay [11]; 101% in assay [12]. Further, the growth in [20] is 87.5%; in assay [13], 93.2%; in assay [14], 111%; in assay [18], 91.9%; in assay [16], 60.5%; in assay [17], 87.4%. The growth in assay [19] is 83.7%.

With `O=Cc1ccc(O)c(O)c1`, the growth in [1] was 103%; in [2], 105%; in assay [3] it was 87.2%; in [4], 86%; in assay [5] it was 102%; in assay [6], 82.9%. Besides, the growth in assay [7] is 95.3%; in assay [8] it was 98.2%; in [9], 91.2%; in assay [10] it was 92.4%; in [11], 103%; in [12], 103%. For the same molecule, the growth in assay [13] was 84.2%; in assay [14] it was 107%; in [15] it was 114%; in assay [18], 112%; in [16] it was 88.4%; in assay [17], 57.8%. Also, the growth in [19] is 80.5%.
